# Literature values, collected in PubChem BioAssay AID977610.
# Among all 3,600 compounds or so, about 3,600 (100%) were called active. No cut-off is given here; in the data, nearly all actives have Ki up to about 18000 µM. So high a share suggests a set chosen from earlier hits. The list shows a part of the results.
# Assay: PubChem AID 977610
# Conditions: PDB protein-ligand complexes, literature Ki
compound,measurement,setting,value
COC(=O)N[C@H](C(=O)N/[N+](=C\c1ccc(C2=CCSC2)cc1)CCC[C@@]1(O)Cc2ccc(cc2)C/C=C\CNC(=O)[C@H](C(C)C)NC1=O)C(C)(C)C,Ki,"protein: HIV-1 protease, PDB entry 4cpu",0.0295 µM (active)
COC(=O)N[C@H](C(=O)N/[N+](=C\c1ccc(-c2ccsc2)cc1)CCC[C@@]1(O)Cc2ccc(cc2)CC/C=C\NC(=O)[C@H](C(C)C)NC1=O)C(C)(C)C,Ki,"protein: HIV-1 protease, PDB entry 4cpw",0.0315 µM (active)
CCOP(=O)(COc1ccc(C[C@H](NC(=O)O[C@H]2CO[C@H]3OCC[C@H]32)[C@H](O)CN(CC(C)C)S(=O)(=O)c2ccc(OC)cc2)cc1)OCC,Ki,"protein: HIV-1 Protease, PR1 E35EE (VPR1), PDB entry 4m8y",0.00011 µM (active)
same,Ki,"protein: HIV-1 Protease, PR2 (VPR2), PDB entry 4m8x",6.3e-05 µM (active)
CC(C)CN(C[C@@H](O)[C@H](Cc1ccccc1)N[C@@H](O)O[C@H]1CO[C@H]2OCC[C@H]21)S(=O)(=O)c1ccc(C(=O)O)cc1,Ki,"protein: Protease, PDB entry 4i8w",1.27e-05 µM (active)
CC(C)CN(C[C@@H](O)[C@H](Cc1ccccc1)NC(=O)O[C@H]1CO[C@H]2OCC[C@H]21)S(=O)(=O)c1ccc(C(N)=O)cc1,Ki,"protein: Protease, PDB entry 4i8z",8.9e-06 µM (active)
NC1NC(=O)c2[nH]cc(CN3C[C@H](CO)[C@@H](O)C3)c2N1 (some centres undefined),Ki,"protein: Purine nucleoside phosphorylase (W16Y, W94Y, W178Y, H257W mutation), PDB entry 4eb8",0.000151 µM (active)
NC1N[C@@](c2cccc(-c3cncnc3)c2)(c2ccnc(C(F)F)c2)c2cccc(F)c21 (some centres undefined),Ki,"protein: BETA-SECRETASE 1, PDB entry 4b05",0.0261 µM (active)
CCC(CC)O[C@@H]1CC(C(=O)O)=C[C@H](N)[C@H]1NC(C)=O,Ki,"protein: Neuraminidase, PDB entry 4ks1",0.0015 µM (active)
CCC(CC)O[C@@H]1C=C(C(=O)O)C[C@H](NC(N)N)[C@H]1NC(C)=O,Ki,"protein: Neuraminidase, PDB entry 4ks2",0.00046 µM (active)
Cc1onc(-c2ccccc2Cl)c1C(=O)NCC(=O)O,Ki,"protein: AmpC beta-lactamase, PDB entry 4kz5",10000 µM (active)
C[C@@H](O)c1nc2cnc3[nH]ccc3c2n1C1CCC(C#N)CC1 (some centres undefined),Ki,"protein: Tyrosine-protein kinase JAK1, PDB entry 4ivb",0.0019 µM (active)
same,Ki,"protein: Tyrosine-protein kinase JAK2, PDB entry 4iva",0.0684 µM (active)
C[C@@H](O)c1nc2cnc3[nH]ccc3c2n1C1CCC(CC#N)CC1 (some centres undefined),Ki,"protein: Tyrosine-protein kinase JAK1, PDB entry 4ivc",0.0001 µM (active)
COc1ccc(C2CCCC3N=C(Nc4ccc(N5CCN(C)CC5)cc4)NN32)cc1 (centres undefined),Ki,"protein: Tyrosine-protein kinase JAK2, PDB entry 4jia",0.0006 µM (active)
CC(=O)N[C@H]1[C@H]([C@H](O)[C@H](O)CO)OC(C(=O)O)C[C@@H]1O (some centres undefined),Ki,"protein: Trypanosoma cruzi trans-sialidase, PDB entry 1ms0",1230 µM (active)
same,Ki,"protein: human cytosolic sialidase Neu2, PDB entry 1vcu",140 µM (active)
CC(=O)N[C@H]1[C@H]([C@H](O)[C@H](O)CO)O[C@@H](C(=O)O)C[C@@H]1N=C(N)N,Ki,"protein: Neuraminidase from the B-Lyon-CHU-15.216-2011 virus, PDB entry 4cpz",0.0209 µM (active)
CC(=O)N[C@H]1[C@H]([C@H](O)[C@H](O)CO)OC(C(=O)O)C[C@@H]1NC(N)N (some centres undefined),Ki,"protein: Human Sialidase Neu2, PDB entry 2f0z",17 µM (active)
CCC(CC)(NC(=O)C(C)C)C(=O)N[C@@H](CCCNC(N)N)C(=O)NC1(C(=O)NC(c2ccccc2)c2ccccc2)CCCC1,Ki,"protein: WD repeat-containing protein 5, PDB entry 4gm3",0.001 µM (active)
CCC(CC)(NC(=O)C(C)C)C(=O)N[C@@H](CCCNC(N)N)C(=O)NC1(C(=O)NC(c2ccc(F)cc2)c2ccc(F)cc2)CCCC1,Ki,"protein: WD repeat-containing protein 5, PDB entry 4gm8",0.001 µM (active)
C[C@](COC(=O)CCCCC(=O)O)([C@@H](NCCC=O)C(=O)O)S(=O)O,Ki,"protein: SHV-1 beta-lactamase, PDB entry 4mbf",1.7 µM (active)
C[C@H](C(=O)O)c1ccc2c(c1)[nH]c1ccc(Cl)cc12,Ki,"protein: E. coli sliding clamp, DNA polymerase III subunit beta, PDB entry 4mjr",283 µM (active)
C[C@@H](O[P+](O)(O)O)C(=O)O,Ki,"protein: PHOSPHO-2-DEHYDRO-3-DEOXYHEPTONATE ALDOLASE DAH7PS, PDB entry 4umb",99 µM (active)
C[C@H](O[P+](O)(O)O)C(=O)O,Ki,"protein: PHOSPHO-2-DEHYDRO-3-DEOXYHEPTONATE ALDOLASE DAH7PS, PDB entry 4umc",360 µM (active)
H-SRVPTSII-OH,Ki,"protein: CFTR Associated Ligand (CAL) PDZ domain, PDB entry 4jog",190 µM (active)
H-RLPTSII-OH,Ki,"protein: CFTR Associated Ligand (CAL) PDZ domain, PDB entry 4jof",68 µM (active)
H-SRFPTSII-OH,Ki,"protein: CFTR Associated Ligand (CAL) domain, PDB entry 4joj",110 µM (active)
H-NSRYPTSII-OH,Ki,"protein: CFTR Associated Ligand (CAL) PDZ domain, PDB entry 4jok",85.3 µM (active)
CC(C)(C)NC(=O)[C@@]1(c2c(C(=O)O)[nH]c3cc(Cl)ccc23)N2C(=O)[C@]21c1ccc(OCc2ccc(Cl)cc2)cc1,Ki,"protein: E3 ubiquitin-protein ligase Mdm2, PDB entry 4mdn",0.6 µM (active)
CC(C)(C)NC(=O)[C@@H]1C[C@@H]2CCCC[C@@H]2CN1C[C@@H](O)[C@H](C[C@@H]1C=CCCC1)NC(=O)[C@H](CC(N)=O)NC(=O)C1=CCc2ccccc2N1,Ki,"protein: Protease PRG48T/L89M, PDB entry 4qgi",125 µM (active)
Nc1nc2c(ncn2CC(COC[P+](O)(O)O)COC[P+](O)(O)O)c(=O)[nH]1,Ki,"protein: hypoxanthine-guanine phosphoribosyltransferase, PDB entry 4ijq",0.03 µM (active)
Nc1nc2c(ncn2[C@H]2CN(C(=O)C[P+](O)(O)O)C[C@H]2O)c(=O)[nH]1,Ki,"protein: Xanthine phosphoribosyltransferase, E. coli XGPRT, PDB entry 4jls",2.2 µM (active)
Nc1nc2c(ncn2[C@H]2CCN(C(=O)C[P+](O)(O)O)C2)c(=O)[nH]1,Ki,"protein: Xanthine phosphoribosyltransferase, E. coli XGPRT, PDB entry 4jit",0.23 µM (active)
